# Source: PubChem BioAssay AID2762 (National Center for Advancing Translational Sciences (NCATS), 2010)
# Inconclusive results are not listed. Activity calls are given as the source filed them. The call rests on the fitted dose curve; in most records, active means well fitted inhibition curve with a large enough effect; inconclusive means small, poorly fitted or top-dose-only effect, or effect the other way; inactive means no such curve, though single readings can be large or run the other way.
# Target: Nuclear receptor ROR-gamma (Mus musculus) (UniProt P51450)
# Assay: Concentration response confirmation assay for inhibitors of ROR gamma transcriptional activity
# Details: Drosophila S2 Gal4-RORgamma UAS-luciferase, 20 h; series mostly up to 46.1 µM
# From the text: NIH Molecular Libraries Probe Production Network [MLPCN] NIH Chemical Genomics Center [NCGC] MLPCN Grant: R03 DA026211-01 Assay Provider: Dan Littman, New York University Assay Overview: The retinoic acid-related orphan receptor (ROR) gamma is a transcription factor that has a central role in the differentiation of Th17 cells, a subset of T helper cells that secrete the inflammatory cytokines IL-17, IL-17F, and IL-22. Th17 cells have been implicated in graft versus host disease, autoimmune disease and asthma. ROR gamma is induced in naive T helper cells in the presence of TGF-beta combined with IL-6, IL-21, or IL-23, and thereafter directs the expression of the Th17 lineage cytokines. To study the mechanism of action of ROR gamma, an insect cell-based assay was screened. This Drosophila Schneider cell line was stably transfected with two vectors: a gene expressing a fusion of the Gal4 DNA binding domain and ROR gamma transactivation domain under the control of the metallothionine promoter and a Photinus luciferase reporter regulated by the Gal4 binding site enhancer, UAS. […] Small molecule inhibitors of ROR gamma activity are detected by a decrease in luciferase reporter activity.
# Assay Protocol Summary: For screening, 600 cells in 4 uL/well were dispensed into white solid 1536-well plates (Grenier) using a solenoid-based dispenser. Following transfer of 23 nL compound or DMSO vehicle by a pin tool, the plates were incubated 1 hr at ambient temperature, and 1 uL/well copper sulfate (700 uM final concentration) was added. The plates were centrifuged 15 s at 1000 RPM and incubated 20 hr at ambient temperature. After addition of 1.5 uL Photinus luciferase detection reagent, the plates were incubated 10 min at ambient temperature and then read by an ViewLux (Perkin Elmer) to detect luminescence. Keywords: NIH Roadmap, MLPCN, MLI, MLSMR, qHTS, NCGC, qHTS, nuclear hormone receptor, retinoic acid-related orphan receptor, ROR gamma
# Nuclear receptor ROR-gamma (Mus musculus), sequence (P51450 whole entry, looked up): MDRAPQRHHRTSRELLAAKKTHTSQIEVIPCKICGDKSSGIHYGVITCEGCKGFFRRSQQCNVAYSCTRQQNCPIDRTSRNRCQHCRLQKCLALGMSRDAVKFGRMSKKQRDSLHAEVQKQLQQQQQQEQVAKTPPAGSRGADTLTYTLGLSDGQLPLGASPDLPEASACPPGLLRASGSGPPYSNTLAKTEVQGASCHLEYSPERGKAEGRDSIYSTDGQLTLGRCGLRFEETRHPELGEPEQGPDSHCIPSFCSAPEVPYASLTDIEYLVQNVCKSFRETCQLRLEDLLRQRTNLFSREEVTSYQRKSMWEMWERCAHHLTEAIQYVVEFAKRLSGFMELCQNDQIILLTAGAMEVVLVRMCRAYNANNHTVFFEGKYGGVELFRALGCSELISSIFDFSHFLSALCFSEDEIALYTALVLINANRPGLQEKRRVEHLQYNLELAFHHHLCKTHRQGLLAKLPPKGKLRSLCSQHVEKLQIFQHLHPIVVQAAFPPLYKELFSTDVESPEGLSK
row,Compound,Potency
1,O=C(NC(=S)Nc1nc(-c2ccc(Br)cc2)cs1)c1cccnc1,inactive
2,COC(=O)c1ccc(OCC(=O)c2ccc(O)cc2O)cc1,0.125 µM (active)
3,CCOc1ccc2nc(NC(=O)c3cnccn3)sc2c1,3.15 µM (active)
4,CCOC(=O)C1CCN(c2ncnc3c2cnn3-c2ccc(OC)cc2)CC1,inactive
5,Cc1nn(-c2cc(C)c3ccccc3n2)c2c1C1C(C2)C1(C)C (stereo not given),6.28 µM (active)
6,CCc1ccc(-c2nc(CSCC(=O)NC3CC3)c(C)o2)cc1,3.97 µM (active)
7,COc1ccc2nc(NC(=O)c3sc4nc(C)cc(C)c4c3N)sc2c1,0.0199 µM (active)
8,Cc1cc(NC(=O)CN2CCOCC2)n(-c2nc3ccccc3s2)n1,15.8 µM (active)
9,Cc1cc(C)c2sc(NC(=O)c3ccc(N4C(=O)CCC4=O)cc3)nc2c1,0.0705 µM (active)
10,CCn1nc(C)c(CN2CCC(n3nccc3NC(=O)c3ccc4c(c3)OCO4)CC2)c1C,inactive
11,COc1cccc(-c2cc(C(=O)N3CCc4ccccc4C3)[nH]n2)c1,inactive
12,O=C(/C=C/c1ccc(S(=O)(=O)N2CCOCC2)cc1)NC(=S)Nc1ccc(N2CCOCC2)cc1,9.96 µM (active)
13,O=[N+]([O-])c1ccccc1/C=C/C=N/n1c(-c2ccc(Cl)cc2)n[nH]c1=S,inactive
14,Cc1ccc(OCCn2cc(C(=S)N3CCCC3)c3ccccc32)cc1C,12.5 µM (active)
15,Cc1ccc(-c2n[nH]c(=S)n2/N=C/C=C\c2ccccc2[N+](=O)[O-])cc1,inactive
16,Clc1ccccc1/C=N/NC1=Nc2cccc3cccc1c23,0.199 µM (active)
17,C=C(C)c1cccc(C(C)(C)NC(=O)N2CCN(CC)CC2)c1,inactive
18,CC(C)(C)c1ccc(-c2noc(CCC(=O)Nc3cccnc3)n2)cc1,0.0996 µM (active)
19,O=C(COc1ccccc1Cl)NCCCN1CCOCC1,inactive
20,O=C(CN1CCCCCC1)Nc1ccc(S(=O)(=O)N2CCOCC2)cc1,inactive

row,Compound,Potency
1,O=C(O)c1ccc(/C=N/n2cc(-c3ccccc3)[nH]c2=S)cc1,inactive
2,O=C(NCC1CCCO1)C(C(=O)c1ccccc1)n1ccccc1=O (stereo not given),inactive
3,CNc1cc(C(F)(F)F)nc(-c2ccccn2)n1,3.97 µM (active)
4,O=C(CCN1C(=O)/C(=C/c2ccccc2Cl)SC1=S)N1CCCC1,11.2 µM (active)
5,Cc1nn(-c2ccccc2)c(C)c1C(=O)Nc1nnc(-c2ccco2)o1,0.996 µM (active)
6,O=C(Cn1c(=O)oc2ccc(Cl)cc21)Nc1ccon1,inactive
7,CCN(CC)c1ccc2cc(-c3nc4ccccc4[nH]3)c(=O)oc2c1,3.97 µM (active)
8,S=c1nc(COc2ccccc2)[nH]c2ccccc12,6.28 µM (active)
9,COc1ccc(-c2cc(C(=O)NNC3=NCCC3)c3c(C)nn(-c4ccccc4)c3n2)cc1,4.45 µM (active)
10,CCOC(=O)c1ccc2nc(Nc3nc4ccc(F)cc4s3)sc2c1,5.6 µM (active)
11,COc1ccc(/C=C/C(=O)NC(=S)NCC2CCCO2)cc1 (stereo not given),11.2 µM (active)
12,Cc1cc(NCc2ccccn2)n2ncc(-c3ccc(Cl)cc3)c2n1,0.199 µM (active)
13,COc1ccc(C(=O)/C=C/c2ccc(OC)cc2OC)c(O)c1,0.888 µM (active)
14,O=c1c2cc(Br)ccc2[nH]c(=S)n1Cc1cccnc1,11.2 µM (active)
15,CCN1CCCc2cc(CN(CCN3CCOCC3)C(=S)Nc3ccc(C)cc3)ccc21,9.96 µM (active)
16,N=C1S/C(=C\c2ccco2)C(=O)N1c1nccs1,0.141 µM (active)
17,COc1ccc(-c2cc(C(F)(F)F)nc(S(=O)(=O)CCCC(=O)Nc3cccnc3Cl)n2)cc1OC,11.2 µM (active)
18,CCOC(=O)c1sc(NC(=O)c2ccc(S(=O)(=O)N(C)C)cc2)nc1C,0.0791 µM (active)
19,O=C(O)/C=C/C(=O)Nc1ccccc1SC(F)(F)F,inactive
20,CCN1CCCc2cc(CN(CCN3CCOCC3)C(=S)Nc3ccccc3C)ccc21,9.96 µM (active)
